According to the supplement of paper PMC8728848:
Many of the other results were omitted from the sample, so the strongest signals are more common in it than they were.

Legend:
Experiment in all cases: glycan array binding signal (z-score within array); higher = stronger binding
Settings in all cases: glycan notation: IUPAC condensed, linker removed
[1] = target: Fuc(a1-2)Gal(b1-4)GlcNAc(b1-3)Gal(b1-4)GlcNAc
In short: (§1)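 Glycan array data were curated from 3228 arrays in the Consortium for Functional Glycomics database and kept only where the protein sequence was available. Glycan names were converted to IUPAC-condensed notation, and columns mapping to the same glycan were averaged. The binding signal is a within-array Z-score, averaged across arrays of the same protein sequence at different concentrations or buffers and across linkers. Negative Z-scores can be read as non-binding.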

[2] = target: Fuc(a1-2)Gal(b1-4)GlcNAc(b1-3)Gal(b1-4)GlcNAc(b1-2)Man(a1-3)[Fuc(a1-2)Gal(b1-4)GlcNAc(b1-3)Gal(b1-4)GlcNAc(b1-2)Man(a1-6)]Man(b1-4)GlcNAc(b1-4)GlcNAc
In short: as §1

[3] = target: Fuc(a1-2)Gal(b1-4)[Fuc(a1-3)]GlcNAc
In short: as §1

[4] = target: Fuc(a1-2)Gal(b1-4)[Fuc(a1-3)]GlcNAc(b1-2)Man(a1-3)[Fuc(a1-2)Gal(b1-4)[Fuc(a1-3)]GlcNAc(b1-2)Man(a1-6)]Man(b1-4)GlcNAc(b1-4)[Fuc(a1-6)]GlcNAc
In short: as §1

[5] = target: Fuc(a1-2)Gal(b1-4)[Fuc(a1-3)]GlcNAc(b1-2)[Fuc(a1-2)Gal(b1-4)[Fuc(a1-3)]GlcNAc(b1-4)]Man(a1-3)[Fuc(a1-2)Gal(b1-4)[Fuc(a1-3)]GlcNAc(b1-2)Man(a1-6)]Man(b1-4)GlcNAc(b1-4)GlcNAc
In short: as §1

[6] = target: Fuc(a1-2)Gal(b1-4)[Fuc(a1-3)]GlcNAc(b1-3)GalNAc
In short: as §1

[7] = target: Fuc(a1-2)Gal(b1-4)[Fuc(a1-3)]GlcNAc(b1-3)[Neu5Ac(a2-6)Gal(b1-4)GlcNAc(b1-6)]Gal(b1-4)Glc
In short: as §1

[8] = target: Fuc(a1-2)Gal6S(b1-4)Glc6S
In short: as §1

[9] = target: Fuc(a1-2)[Gal(a1-3)]Gal(b1-4)GlcNAc(b1-2)Man(a1-3)[Fuc(a1-2)[Gal(a1-3)]Gal(b1-4)GlcNAc(b1-2)Man(a1-6)]Man(b1-4)GlcNAc(b1-4)GlcNAc
In short: as §1

[10] = target: Fuc(a1-2)[Gal(a1-3)]Gal(b1-4)[Fuc(a1-3)]GlcNAc(b1-3)GalNAc
In short: as §1

[11] = target: Fuc(a1-2)[GalNAc(a1-3)]Gal(b1-3)GlcNAc
In short: as §1

[12] = target: Fuc(a1-2)[GalNAc(a1-3)]Gal(b1-3)GlcNAc(b1-2)Man(a1-3)[Fuc(a1-2)[GalNAc(a1-3)]Gal(b1-3)GlcNAc(b1-2)Man(a1-6)]Man(b1-4)GlcNAc(b1-4)[Fuc(a1-6)]GlcNAc
In short: as §1

[13] = target: Fuc(a1-2)[GalNAc(a1-3)]Gal(b1-4)GlcNAc(b1-3)Gal(b1-4)GlcNAc
In short: as §1

[14] = target: Fuc(a1-2)[GalNAc(a1-3)]Gal(b1-4)[Fuc(a1-3)]GlcNAc(b1-3)GalNAc
In short: as §1

[15] = target: Fuc(a1-3)[GalNAc(b1-4)]GlcNAc
In short: as §1

[16] = target: Gal(a1-3)Gal(b1-3)[Fuc(a1-4)]GlcNAc(b1-2)Man(a1-3)[Gal(a1-3)Gal(b1-3)[Fuc(a1-4)]GlcNAc(b1-2)Man(a1-6)]Man(b1-4)GlcNAc(b1-4)GlcNAc
In short: as §1

Gal(b1-3)Gal(b1-4)GlcNAc = target: Gal(b1-3)Gal(b1-4)GlcNAc
In short: as §1

Gal(b1-3)GalNAc = target: Gal(b1-3)GalNAc
In short: as §1

[17] = target: Gal(b1-3)GalNAc(a1-3)[Fuc(a1-2)]Gal(b1-4)Glc
In short: as §1

[18] = target: Gal(b1-3)GalNAc(a1-3)[Fuc(a1-2)]Gal(b1-4)GlcNAc
In short: as §1

Gal(b1-3)GalNAc(b1-3)Gal = target: Gal(b1-3)GalNAc(b1-3)Gal
In short: as §1

[19] = target: Gal(b1-3)GalNAc(b1-3)Gal(a1-4)Gal(b1-4)Glc
In short: as §1

[20] = target: Gal(b1-3)GalNAc(b1-4)Gal(b1-4)Glc
In short: as §1

[21] = target: Gal(b1-3)GalNAc(b1-4)[Neu5Ac(a2-3)]Gal(b1-4)Glc
In short: as §1

Gal(b1-3)GlcNAc = target: Gal(b1-3)GlcNAc
In short: as §1

[22] = target: Gal(b1-3)[Fuc(a1-4)]GlcNAc
In short: as §1

[23] = target: Gal(b1-3)[Neu5Ac(a2-6)]GalNAc
In short: as §1

[24] = target: Gal(b1-3)[Neu5Ac(b2-6)]GalNAc
In short: as §1

[25] = target: Gal(b1-4)GalNAc(b1-3)[Fuc(a1-2)]Gal(b1-4)GlcNAc
In short: as §1

[26] = target: Gal(b1-4)GlcNAc(b1-2)[Gal(b1-4)GlcNAc(b1-6)]Man(a1-6)[Gal(b1-4)GlcNAc(b1-2)Man(a1-3)]Man(b1-4)GlcNAc(b1-4)[Fuc(a1-6)]GlcNAc
In short: as §1

[27] = target: Gal(b1-4)GlcNAc(b1-3)Gal(b1-4)GlcNAc(b1-2)[Gal(b1-4)GlcNAc(b1-3)Gal(b1-4)GlcNAc(b1-6)]Man(a1-6)[Gal(b1-4)GlcNAc(b1-3)Gal(b1-4)GlcNAc(b1-2)Man(a1-3)]Man(b1-4)GlcNAc(b1-4)[Fuc(a1-6)]GlcNAc
In short: as §1

GalNAc(b1-3)GlcNAc = target: GalNAc(b1-3)GlcNAc
In short: as §1

GalNAc3S(b1-4)GlcNAc = target: GalNAc3S(b1-4)GlcNAc
In short: as §1

Glc(b1-4)Glc = target: Glc(b1-4)Glc
In short: as §1

[28] = target: GlcNAc(a1-3)Gal(b1-4)GlcNAc
In short: as §1

[29] = target: GlcNAc(b1-2)[GlcNAc(b1-4)]Man(a1-3)[GlcNAc(b1-4)][GlcNAc(b1-2)[GlcNAc(b1-6)]Man(a1-6)]Man(b1-4)GlcNAc(b1-4)[Fuc(a1-6)]GlcNAc
In short: as §1

[30] = target: GlcNAc(b1-3)Gal(b1-4)GlcNAc(b1-3)Gal(b1-4)GlcNAc(b1-2)Man(a1-3)[GlcNAc(b1-3)Gal(b1-4)GlcNAc(b1-3)Gal(b1-4)GlcNAc(b1-2)Man(a1-6)]Man(b1-4)GlcNAc(b1-4)[Fuc(a1-6)]GlcNAc
In short: as §1

[31] = target: GlcNAc(b1-3)[GlcNAc(b1-6)]GalNAc
In short: as §1

Kdn(a2-6)Gal(b1-4)GlcNAc = target: Kdn(a2-6)Gal(b1-4)GlcNAc
In short: as §1

[32] = target: Man(a1-2)Man(a1-3)[Man(a1-6)]Man(a1-6)[Man(a1-2)Man(a1-3)]Man(b1-4)GlcNAc(b1-4)GlcNAc
In short: as §1

[33] = target: Man(a1-3)[Man(a1-6)]Man(a1-6)[Man(a1-3)]Man(b1-4)GlcNAc(b1-4)GlcNAc
In short: as §1

[34] = target: Neu5Ac(a2-3)Gal(b1-3)GalNAc6S
In short: as §1

[35] = target: Neu5Ac(a2-3)Gal(b1-3)GlcNAc(b1-4)Gal(b1-4)Glc
In short: as §1

[36] = target: Neu5Ac(a2-3)Gal(b1-3)GlcNAc(b1-6)GalNAc
In short: as §1

Neu5Ac(a2-3)Gal(b1-4)Glc = target: Neu5Ac(a2-3)Gal(b1-4)Glc
In short: as §1

[37] = target: Neu5Ac(a2-3)Gal(b1-4)GlcNAc(b1-2)[Neu5Ac(a2-3)Gal(b1-4)GlcNAc(b1-4)]Man(a1-3)[GlcNAc(b1-4)][Neu5Ac(a2-3)Gal(b1-4)GlcNAc(b1-4)Man(a1-6)]Man(b1-4)GlcNAc(b1-4)GlcNAc
In short: as §1

[38] = target: Neu5Ac(a2-3)Gal(b1-4)GlcNAc(b1-3)Gal
In short: as §1

[39] = target: Neu5Ac(a2-3)Gal(b1-4)GlcNAc(b1-3)Gal(b1-4)GlcNAc(b1-3)Gal(b1-4)GlcNAc
In short: as §1

Neu5Ac(a2-3)GalNAc = target: Neu5Ac(a2-3)GalNAc
In short: as §1

[40] = target: Neu5Ac(a2-6)Gal(b1-4)GlcNAc(b1-2)Man(a1-3)[Gal(b1-4)GlcNAc(b1-2)Man(a1-6)]Man(b1-4)GlcNAc(b1-4)GlcNAc
In short: as §1

[41] = target: Neu5Ac(a2-6)GalNAc(b1-4)GlcNAc6S
In short: as §1

[42] = target: Neu5Ac(a2-8)Neu5Ac(a2-3)[Gal(b1-3)GalNAc(b1-4)]Gal(b1-4)Glc
In short: as §1

[43] = target: Neu5Ac(a2-8)Neu5Ac(a2-8)Neu5Ac
In short: as §1

Neu5Gc(a2-6)GalNAc = target: Neu5Gc(a2-6)GalNAc
In short: as §1

B1: Epa3 (Candida glabrata), Q6VBI8_CANGB (protein)
chain: MGSSHHHHHHSSGLVPRGSHMNDLGFSLFEKRELSSQNPFGYPIGCSPQDVAIIPGLTMELYSYPIVSGTPPNCYDASYVDPEYPRTGYLKRKMVGKSTGVTGNLNYKYSVEKACMVKYGNLPAGYNYNEPLTVSNFTMILYGYFKAQTTGLHTFFVNADDLLYINFGAGNAFDCCKREDSKTKLGEYVAYDIWHVDSSKNKVSLFLEKDLYYPIRMFFNNIGKDSSLDLSFSVNGATDQISDFSGYLYSVPDQPDTCPAHIGYDTTCR
- glycan array binding signal (z-score) [1]: -0.314
- glycan array binding signal (z-score) [2]: 0.01
- glycan array binding signal (z-score) [3]: -0.32
- glycan array binding signal (z-score) [4]: 0.042
- glycan array binding signal (z-score) [5]: 0.047
- glycan array binding signal (z-score) [6]: 0.718
- glycan array binding signal (z-score) [7]: -0.262
- glycan array binding signal (z-score) [8]: 0.004
- glycan array binding signal (z-score) [9]: -0.263
- glycan array binding signal (z-score) [10]: 0.123
- glycan array binding signal (z-score) [11]: -0.201
- glycan array binding signal (z-score) [12]: -0.205
- glycan array binding signal (z-score) [13]: -0.246
- glycan array binding signal (z-score) [14]: 2.94
- glycan array binding signal (z-score) [15]: 0.843
- glycan array binding signal (z-score) [16]: -0.23
- glycan array binding signal (z-score) (Gal(b1-3)Gal(b1-4)GlcNAc): 3.61
- glycan array binding signal (z-score) (Gal(b1-3)GalNAc): 2.99
- glycan array binding signal (z-score) [17]: 3.57
- glycan array binding signal (z-score) [18]: 3.87
- glycan array binding signal (z-score) (Gal(b1-3)GalNAc(b1-3)Gal): 8.62
- glycan array binding signal (z-score) [19]: 3.07
- glycan array binding signal (z-score) [20]: 17
- glycan array binding signal (z-score) [21]: 2.86
- glycan array binding signal (z-score) (Gal(b1-3)GlcNAc): -0.202
- glycan array binding signal (z-score) [22]: -0.142
- glycan array binding signal (z-score) [23]: 4.98
- glycan array binding signal (z-score) [24]: 0.622
- glycan array binding signal (z-score) [25]: -0.192
- glycan array binding signal (z-score) [26]: -0.134
- glycan array binding signal (z-score) [27]: 0.064
- glycan array binding signal (z-score) (GalNAc(b1-3)GlcNAc): -0.122
- glycan array binding signal (z-score) (GalNAc3S(b1-4)GlcNAc): -0.277
- glycan array binding signal (z-score) (Glc(b1-4)Glc): -0.201
- glycan array binding signal (z-score) [28]: -0.2
- glycan array binding signal (z-score) [29]: -0.314
- glycan array binding signal (z-score) [30]: 0.201
- glycan array binding signal (z-score) [31]: -0.176
- glycan array binding signal (z-score) (Kdn(a2-6)Gal(b1-4)GlcNAc): -0.334
- glycan array binding signal (z-score) [32]: -0.175
- glycan array binding signal (z-score) [33]: -0.086
- glycan array binding signal (z-score) [34]: -0.264
- glycan array binding signal (z-score) [35]: 0.022
- glycan array binding signal (z-score) [36]: -0.336
- glycan array binding signal (z-score) (Neu5Ac(a2-3)Gal(b1-4)Glc): -0.174
- glycan array binding signal (z-score) [37]: -0.312
- glycan array binding signal (z-score) [38]: -0.282
- glycan array binding signal (z-score) [39]: -0.435
- glycan array binding signal (z-score) (Neu5Ac(a2-3)GalNAc): -0.308
- glycan array binding signal (z-score) [40]: -0.331
- glycan array binding signal (z-score) [41]: -0.236
- glycan array binding signal (z-score) [42]: 2.2
- glycan array binding signal (z-score) [43]: -0.342
- glycan array binding signal (z-score) (Neu5Gc(a2-6)GalNAc): -0.066
